Data: the supplement of paper PMC11001985
Values without a mark were called inactive.

Compound: C#CCNC(=O)CCSSCCC(=O)NCCc1ccc(C=O)c(C=O)c1
Assay: lysine labeling ratio R10:1 (500 µM / 50 µM probe), SILAC-ABPP in living cells; higher = lower intrinsic lysine reactivity toward the probe, active = 2 or less
Conditions: HeLa; probe concentrations 500 vs 50 µM
Summary of the method: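 An alkyne-tagged lysine probe with a disulfide linker labelled living HeLa cells in PBS at room temperature at either 50 µM or 500 µM, using SILAC light and heavy cells in forward and reverse label swaps. Lysates were mixed, clicked to biotin-azide, trypsin-digested, enriched on neutravidin, DTT-released, alkylated and measured by LC-MS/MS on a TIMS-TOF Pro. Each lysine's R is the filtered median high-probe/low-probe MS1 peptide ratio, combined as the median over forward and reverse replicates, with 20 as the upper limit.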

Chain of UniProt Q00610 (Q00610 whole entry): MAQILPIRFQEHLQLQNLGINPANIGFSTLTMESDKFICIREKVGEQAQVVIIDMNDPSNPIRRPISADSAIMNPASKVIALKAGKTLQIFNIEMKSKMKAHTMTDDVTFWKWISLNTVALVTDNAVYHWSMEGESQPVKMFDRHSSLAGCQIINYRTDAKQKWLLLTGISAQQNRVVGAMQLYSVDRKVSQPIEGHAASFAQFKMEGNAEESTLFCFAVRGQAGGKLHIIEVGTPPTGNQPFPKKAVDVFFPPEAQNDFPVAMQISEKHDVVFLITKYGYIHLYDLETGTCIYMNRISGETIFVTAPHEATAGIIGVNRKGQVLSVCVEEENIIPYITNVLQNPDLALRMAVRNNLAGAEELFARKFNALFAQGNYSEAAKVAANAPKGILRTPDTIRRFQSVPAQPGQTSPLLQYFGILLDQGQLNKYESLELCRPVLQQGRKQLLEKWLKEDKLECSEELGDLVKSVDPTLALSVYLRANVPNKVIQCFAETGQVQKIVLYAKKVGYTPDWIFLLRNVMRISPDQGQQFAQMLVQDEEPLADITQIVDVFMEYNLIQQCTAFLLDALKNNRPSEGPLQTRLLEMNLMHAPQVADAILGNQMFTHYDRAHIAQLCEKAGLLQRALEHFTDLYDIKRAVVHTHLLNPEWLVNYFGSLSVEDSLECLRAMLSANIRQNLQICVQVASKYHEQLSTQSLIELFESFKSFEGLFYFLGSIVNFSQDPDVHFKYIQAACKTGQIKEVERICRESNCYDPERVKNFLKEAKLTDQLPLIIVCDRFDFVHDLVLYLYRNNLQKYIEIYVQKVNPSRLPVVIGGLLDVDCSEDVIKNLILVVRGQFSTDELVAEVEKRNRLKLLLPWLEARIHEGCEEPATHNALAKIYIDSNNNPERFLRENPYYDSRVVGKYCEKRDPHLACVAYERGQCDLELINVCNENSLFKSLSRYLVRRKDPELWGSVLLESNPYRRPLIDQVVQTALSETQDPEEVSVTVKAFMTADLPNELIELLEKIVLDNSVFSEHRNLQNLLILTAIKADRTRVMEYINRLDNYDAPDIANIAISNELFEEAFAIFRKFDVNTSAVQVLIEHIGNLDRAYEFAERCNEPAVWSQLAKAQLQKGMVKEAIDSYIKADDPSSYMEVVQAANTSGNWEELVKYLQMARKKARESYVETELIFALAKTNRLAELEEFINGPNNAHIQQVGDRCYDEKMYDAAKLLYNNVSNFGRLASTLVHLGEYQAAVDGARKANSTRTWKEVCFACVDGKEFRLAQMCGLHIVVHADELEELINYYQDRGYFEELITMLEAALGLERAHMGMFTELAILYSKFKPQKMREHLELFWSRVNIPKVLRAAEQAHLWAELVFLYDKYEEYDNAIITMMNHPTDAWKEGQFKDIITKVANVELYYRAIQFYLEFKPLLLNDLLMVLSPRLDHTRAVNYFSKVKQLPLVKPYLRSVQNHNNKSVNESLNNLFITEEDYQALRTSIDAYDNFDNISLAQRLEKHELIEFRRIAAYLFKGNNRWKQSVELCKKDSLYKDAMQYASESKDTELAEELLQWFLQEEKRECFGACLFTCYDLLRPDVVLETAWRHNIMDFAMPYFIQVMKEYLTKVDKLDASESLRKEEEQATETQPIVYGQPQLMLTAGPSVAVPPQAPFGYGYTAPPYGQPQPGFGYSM
Chain of UniProt P05362 (P05362 whole entry): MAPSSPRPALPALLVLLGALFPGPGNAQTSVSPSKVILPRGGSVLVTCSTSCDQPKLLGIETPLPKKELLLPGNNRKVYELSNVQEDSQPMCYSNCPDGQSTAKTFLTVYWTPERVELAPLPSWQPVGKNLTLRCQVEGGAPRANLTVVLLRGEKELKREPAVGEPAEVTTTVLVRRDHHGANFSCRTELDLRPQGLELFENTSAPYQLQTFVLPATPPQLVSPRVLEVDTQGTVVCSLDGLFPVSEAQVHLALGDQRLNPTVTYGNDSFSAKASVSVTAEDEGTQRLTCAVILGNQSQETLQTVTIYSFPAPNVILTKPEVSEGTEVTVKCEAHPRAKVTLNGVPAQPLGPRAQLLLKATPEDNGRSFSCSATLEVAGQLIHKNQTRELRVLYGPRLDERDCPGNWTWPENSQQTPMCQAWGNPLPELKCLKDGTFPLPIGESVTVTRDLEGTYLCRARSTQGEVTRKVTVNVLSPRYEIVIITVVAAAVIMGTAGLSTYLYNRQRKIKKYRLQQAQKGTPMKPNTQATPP
Chain of UniProt Q9Y6N7 (Q9Y6N7 whole entry): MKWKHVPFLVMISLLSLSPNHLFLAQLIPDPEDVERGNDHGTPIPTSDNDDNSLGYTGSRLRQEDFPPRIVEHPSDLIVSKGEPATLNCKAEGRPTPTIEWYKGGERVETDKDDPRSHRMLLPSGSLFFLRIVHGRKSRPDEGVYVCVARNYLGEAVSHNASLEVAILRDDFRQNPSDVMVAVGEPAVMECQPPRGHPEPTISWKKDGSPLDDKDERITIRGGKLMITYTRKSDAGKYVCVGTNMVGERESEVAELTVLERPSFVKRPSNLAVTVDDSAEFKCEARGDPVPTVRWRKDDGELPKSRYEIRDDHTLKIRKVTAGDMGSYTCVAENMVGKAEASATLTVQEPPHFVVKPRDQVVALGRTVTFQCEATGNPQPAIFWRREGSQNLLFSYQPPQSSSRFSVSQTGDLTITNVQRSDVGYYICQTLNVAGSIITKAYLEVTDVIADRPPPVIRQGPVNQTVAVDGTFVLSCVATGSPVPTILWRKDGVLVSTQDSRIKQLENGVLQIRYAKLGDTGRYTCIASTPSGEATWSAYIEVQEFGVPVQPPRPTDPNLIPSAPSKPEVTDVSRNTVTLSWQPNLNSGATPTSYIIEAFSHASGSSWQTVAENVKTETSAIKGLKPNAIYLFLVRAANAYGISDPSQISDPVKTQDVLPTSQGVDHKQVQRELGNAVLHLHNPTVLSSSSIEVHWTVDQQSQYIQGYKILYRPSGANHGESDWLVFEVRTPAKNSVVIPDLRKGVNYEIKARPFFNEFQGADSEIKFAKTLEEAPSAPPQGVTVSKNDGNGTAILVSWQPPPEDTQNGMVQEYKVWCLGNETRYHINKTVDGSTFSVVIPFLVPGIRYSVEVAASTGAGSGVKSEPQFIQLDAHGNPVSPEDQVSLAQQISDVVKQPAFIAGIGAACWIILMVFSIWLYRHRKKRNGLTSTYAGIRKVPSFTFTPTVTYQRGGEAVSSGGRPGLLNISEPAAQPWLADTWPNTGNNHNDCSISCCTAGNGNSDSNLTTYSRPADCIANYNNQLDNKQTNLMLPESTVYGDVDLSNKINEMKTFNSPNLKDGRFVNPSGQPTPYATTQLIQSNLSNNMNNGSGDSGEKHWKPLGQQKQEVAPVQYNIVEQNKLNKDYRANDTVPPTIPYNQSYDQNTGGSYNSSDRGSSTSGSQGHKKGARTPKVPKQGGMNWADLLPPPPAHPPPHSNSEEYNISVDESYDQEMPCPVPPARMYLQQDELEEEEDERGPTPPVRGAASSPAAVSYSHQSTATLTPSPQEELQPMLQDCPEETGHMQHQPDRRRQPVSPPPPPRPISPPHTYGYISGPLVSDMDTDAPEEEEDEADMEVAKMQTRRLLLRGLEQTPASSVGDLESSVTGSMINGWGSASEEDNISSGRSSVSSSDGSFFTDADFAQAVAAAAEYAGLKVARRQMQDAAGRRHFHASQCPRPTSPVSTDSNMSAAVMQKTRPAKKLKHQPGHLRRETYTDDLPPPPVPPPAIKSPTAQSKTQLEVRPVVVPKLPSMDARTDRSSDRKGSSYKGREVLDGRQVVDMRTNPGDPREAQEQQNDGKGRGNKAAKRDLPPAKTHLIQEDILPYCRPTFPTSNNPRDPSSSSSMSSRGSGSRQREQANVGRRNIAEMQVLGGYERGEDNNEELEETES
Chain of UniProt P54289 (P54289 whole entry): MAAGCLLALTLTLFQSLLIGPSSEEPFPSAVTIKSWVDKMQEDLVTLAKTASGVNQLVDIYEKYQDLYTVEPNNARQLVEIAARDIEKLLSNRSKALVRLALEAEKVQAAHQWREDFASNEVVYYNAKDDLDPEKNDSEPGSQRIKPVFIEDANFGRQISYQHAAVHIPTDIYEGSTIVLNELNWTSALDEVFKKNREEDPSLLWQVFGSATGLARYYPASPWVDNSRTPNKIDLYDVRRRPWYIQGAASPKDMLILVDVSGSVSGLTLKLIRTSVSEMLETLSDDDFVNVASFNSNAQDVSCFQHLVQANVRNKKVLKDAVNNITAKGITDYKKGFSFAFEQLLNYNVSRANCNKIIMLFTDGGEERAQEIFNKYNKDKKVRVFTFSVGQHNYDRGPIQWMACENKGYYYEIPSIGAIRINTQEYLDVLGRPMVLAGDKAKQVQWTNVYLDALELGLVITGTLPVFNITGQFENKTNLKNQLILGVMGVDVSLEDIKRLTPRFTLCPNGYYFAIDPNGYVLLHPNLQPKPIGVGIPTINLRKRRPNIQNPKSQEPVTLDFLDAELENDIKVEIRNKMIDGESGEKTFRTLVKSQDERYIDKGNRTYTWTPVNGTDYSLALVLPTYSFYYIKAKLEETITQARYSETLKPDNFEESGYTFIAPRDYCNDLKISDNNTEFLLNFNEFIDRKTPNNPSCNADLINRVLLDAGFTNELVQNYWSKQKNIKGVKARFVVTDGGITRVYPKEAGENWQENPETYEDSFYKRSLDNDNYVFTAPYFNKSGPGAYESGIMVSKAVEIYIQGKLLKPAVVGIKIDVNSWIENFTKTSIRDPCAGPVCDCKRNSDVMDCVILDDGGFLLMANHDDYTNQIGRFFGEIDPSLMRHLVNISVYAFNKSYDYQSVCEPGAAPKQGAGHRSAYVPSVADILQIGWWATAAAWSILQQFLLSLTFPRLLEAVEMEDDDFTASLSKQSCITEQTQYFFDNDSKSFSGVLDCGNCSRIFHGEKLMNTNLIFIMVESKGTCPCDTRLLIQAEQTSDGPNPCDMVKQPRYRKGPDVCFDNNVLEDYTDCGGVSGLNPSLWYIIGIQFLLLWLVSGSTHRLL
Chain of UniProt P09382 (P09382 whole entry): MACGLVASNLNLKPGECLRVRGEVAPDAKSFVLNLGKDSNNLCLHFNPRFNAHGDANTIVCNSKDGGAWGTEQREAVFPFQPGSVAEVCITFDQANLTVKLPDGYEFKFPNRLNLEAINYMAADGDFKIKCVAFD

Target | lysine labeling ratio R10:1
PFKP (lysine site: K688) (UniProt Q01813) | 1.74 (active)
DSG2 (lysine site: K362) (UniProt Q14126) | 1.02 (active)
ROBO1 (lysine site: K516) (UniProt Q9Y6N7) | 4.56
FN1 (lysine site: K1050) (UniProt P02751) | 1.47 (active)
CACNA2D1 (lysine site: K146) (UniProt P54289) | 5.1
FLOT1 (lysine site: K285) (UniProt O75955) | 1.67 (active)
SPTBN1 (lysine site: K1063) (UniProt Q01082) | 7.24
CCT3 (lysine site: K427) (UniProt P49368) | 0.772 (active)
ATAD3B (lysine site: K104) (UniProt Q5T9A4) | 0.547 (active)
UniProt P60866 (lysine site: K34) | 0.547 (active)
CLTC (lysine site: K1516) (UniProt Q00610) | 1.45 (active)
UniProt P16144 (lysine site: K388) | 0.94 (active)
ICAM1 (lysine site: K67) (UniProt P05362) | 1.69 (active)
HSPD1 (lysine site: K469) (UniProt P10809) | 4.7
UniProt Q8WXI7 (lysine site: K12623) | 3.22
CCT8 (lysine site: K37) (UniProt P50990) | 1.6 (active)
F2 (lysine site: K599) (UniProt P00734) | 6.29
PGAM1 (lysine site: K39) (UniProt P18669) | 3.67
MYO1C (lysine site: K404) (UniProt O00159) | 1.66 (active)
UniProt P05187 (lysine site: K262) | 0.97 (active)

Target | lysine labeling ratio R10:1
CACYBP (lysine site: K220) (UniProt Q9HB71) | 1.74 (active)
HDGF (lysine site: K197) (UniProt P51858) | 2.54
CDH13 (lysine site: K185) (UniProt P55290) | 4.74
PFN1 (lysine site: K70) (UniProt P07737) | 2.2
Q95604 (lysine site: K210) (UniProt P10321) | 6.33
UniProt P62888 (lysine site: K9) | 2.95
UniProt O60245 (lysine site: K810) | 0.802 (active)
TMEM109 (lysine site: K46) (UniProt Q9BVC6) | 3.23
UniProt Q6ZMR3 (lysine site: K155) | 2.54
FOLR1 (lysine site: K52) (UniProt P15328) | 12.6
NLRX1 (lysine site: K301) (UniProt Q86UT6) | 2.38
ATP1B1 (lysine site: K216) (UniProt P05026) | 4.23
ITGA1 (lysine site: K292) (UniProt P56199) | 2.63
LGALS1 (lysine site: K64) (UniProt P09382) | 3.47
FGB (lysine site: K426) (UniProt P02675) | 2.95
MYH9 (lysine site: K835) (UniProt P35579) | 8.12
UniProt P08727 (lysine site: K398) | 2.38
UniProt Q15149 (lysine site: K1659) | 6.06
ITGA2 (lysine site: K1046) (UniProt P17301) | 6.48
UniProt P05186 (lysine site: K74) | 6.22
